# Source: PubChem BioAssay (Tox21)
# Records with an inconclusive call do not appear. Entries that show only a call come without a potency. Unmarked numbers belong to inactive results. Calls of active or inactive are those of the source. Unless noted, calls follow the shape of the dose curve; as a rule, active = well fitted curve in the direction sought with a large enough effect in the repeat runs; inconclusive = weak or mixed curves; inactive = no such curve, though single readings can be large; an effect the other way counts as inactive or inconclusive.
# Key:
# [1] = target: Aryl hydrocarbon receptor (Homo sapiens) (UniProt P35869); assay: qHTS assay to identify small molecule that activate the aryl hydrocarbon receptor (AhR) signaling pathway (AID 743085); also: nearly all actives have a fitted effect of over 15% in size; also: potency is read from the fitted curve at half-maximal effect;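 as to activation: HG2L7.5c1 human HepG2 liver cells with stably integrated DRE-driven firefly reporter; series mostly up to about 70 µM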
# Procedure, shortened: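 HepG2 cells (HG2L7.5c1) stably carrying a firefly luciferase reporter driven by 20 dioxin responsive elements were exposed to compound for 24 h at 37C after a 5 h settling period; luminescence rise (ONE-Glo) indicated activation.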
# [2] = qHTS assay to identify small molecule that activate the aryl hydrocarbon receptor (AhR) signaling pathway - cell viability counter screen (AID 743086);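 also: HepG2 liver cells carrying the AhR DRE luciferase reporter; series mostly up to about 70 µM; nearly all actives have a fitted effect of over 45% in size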
# Procedure, shortened: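 HepG2-AhR-luc (HG2L7.5c1) cells, 4000/well, treated 24 h at 37 C with compound; viability measured as CellTiter-Fluor fluorescence after 30 min in the same wells as the luciferase read.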
# [3] = qHTS assay to identify small molecule antagonists of the peroxisome proliferator-activated receptor gamma (PPARg) signaling pathway - cell viability counter screen (AID 743194); also: nearly all actives have a fitted effect of over 55% in size
# Procedure, shortened: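 Cytotoxicity counter screen in PPARg-bla HEK293H cells, same wells as reporter assay. Compounds plus 50 nM rosiglitazone (final) for 17 h at 37 C, then viability read by CellTiter-Glo luminescence.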
# [4] = qHTS assay for small molecule agonists of the antioxidant response element (ARE) signaling pathway (AID 743202; active = well fitted activation curve with a large enough effect in the signal ratio in the repeat runs, not every such curve was filed as active; the % refers to the signal ratio)
# Procedure, shortened: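 Agonist mode reporter screen: HepG2 cells with ARE-controlled beta-lactamase are incubated with test compounds for 16 h at 37 C, and beta-lactamase activity is measured as fluorescence of cleaved B/G FRET substrate.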
# [5] = qHTS assay for small molecule agonists of the antioxidant response element (ARE) signaling pathway - cell viability counter screen (AID 743203; calls by dose curve; also: nearly all actives have a fitted effect of over 55% in size)
# Procedure, shortened: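 CellSensor ARE-bla HepG2 cells, 2,000 per well, rested 5 hrs at 37C/5% CO2, then exposed to compound in DMSO for 16 hrs; viability read as CellTiter-Glo luminescence after 30 min at room temperature, in the reporter wells.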
# [6] = qHTS assay for small molecule activators of the heat shock response signaling pathway (AID 743210; active = well fitted activation curve with a large enough effect in the signal ratio in the repeat runs, with a control signal flat, not every such curve was filed as active; the % refers to the signal ratio;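 also: HeLa cells with beta-lactamase reporter driven by heat shock elements; series mostly up to about 63 µM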)
# Procedure, shortened: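 Quantitative high-throughput format using an engineered HeLa line in which heat shock response elements drive beta-lactamase; after 5 h with compound, cells received a B/G FRET substrate and fluorescence was read.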
# [7] = qHTS assay to identify small molecule agonists of the peroxisome proliferator-activated receptor delta (PPARd) signaling pathway - cell viability counter screen (AID 743211); also: nearly all actives have a fitted effect of over 55% in size
# Procedure, shortened: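 PPARd-bla HEK293H cells (UAS-beta-lactamase reporter) were treated with compounds for 17 h at 37 C. Viability was then read in the same wells by CellTiter-Glo luminescence after 30 min at room temperature.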
# [8] = qHTS assay to identify small molecule antagonists of the peroxisome proliferator-activated receptor delta (PPARd) signaling pathway - cell viability counter screen (AID 743213); also: nearly all actives have a fitted effect of over 50% in size
# Procedure, shortened: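 Cytotoxicity counter screen: CellTiter-Glo luminescence read 30 min after addition, in the same wells as the reporter assay. There, PPARd UAS-bla HEK293H cells (3000/well) were treated 17 h at 37 C with compound and 300 nM L165041.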
# [9] = target: Bile acid receptor (Homo sapiens) (UniProt Q96RI1); assay: qHTS assay to identify small molecule antagonists of the farnesoid-X-receptor (FXR) signaling pathway (AID 743217; active = well fitted inhibition curve with a large enough effect in the signal ratio in the repeat runs, not every such curve was filed as active; the % refers to the signal ratio)
# Procedure, shortened: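 FXR-UAS-bla HEK 293T cells pre-incubated 5 h at 37 °C, then exposed to compounds with chenodeoxycholic acid (50 uM final) for 16 h at 37 °C. Beta-lactamase reporter read by LiveBLAzer B/G FRET substrate fluorescence after 2 h at room temperature.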
# [10] = qHTS assay to identify small molecule agonists of the farnesoid-X-receptor (FXR) signaling pathway - cell viability counter screen (AID 743218); also: nearly all actives have a fitted effect of over 45% in size
# Procedure, shortened: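 FXR-UAS-bla HEK 293T cells, plated 5 h at 37 C, were exposed to compounds for 16 h at 37 C. CellTiter-Glo was then added to the same wells as the bla readout; luminescence read after 30 min at room temperature.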
# [11] = target: Bile acid receptor (Homo sapiens) (UniProt Q96RI1); assay: qHTS assay to identify small molecule agonists of the farnesoid-X-receptor (FXR) signaling pathway (AID 743220; active = well fitted activation curve with a large enough effect in the signal ratio in the repeat runs, not every such curve was filed as active; the % refers to the signal ratio)
# Procedure, shortened: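 Beta-lactamase reporter under UAS control in GeneBLAzer FXR HEK 293T cells (5000/well) measured with LiveBLAzer FRET substrate after 2 h at room temperature. Compound exposure lasted 16 h at 37C.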
# [12] = qHTS assay to identify small molecule antagonists of the farnesoid-X-receptor (FXR) signaling pathway - cell viability counter screen (AID 743221; active = well fitted cell-killing curve with a large enough effect in the repeat runs, not every such curve was filed as active; also: nearly all actives have a fitted effect of over 50% in size)
# Procedure, shortened: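 FXR-UAS-bla HEK 293T cells were treated with test compounds plus chenodeoxycholic acid (50 uM final) for 16 h at 37 C. Cell viability in the same wells was then read as CellTiter-Glo luminescence after 30 min at room temperature.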
# [13] = qHTS assay to identify small molecule agonists of the vitamin D receptor (VDR) signaling pathway - cell viability counter screen (AID 743224); also: series mostly up to about 63 µM; nearly all actives have a fitted effect of over 50% in size
# Procedure, shortened: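 VDR-bla cells were preincubated 4 h at 37C/5% CO2, then exposed to compounds for 16 h. After the 2 h room-temperature bla FRET read, CellTiter-Glo was added to the same wells and luminescence read after 30 min.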
# [14] = target: Peroxisome proliferator-activated receptor gamma (Homo sapiens) (UniProt P37231); assay: qHTS assay to identify small molecule agonists of the peroxisome proliferator-activated receptor gamma (PPARg) signaling pathway (AID 743094; active = well fitted activation curve with a large enough effect in the signal ratio in the repeat runs, not every such curve was filed as active; the % refers to the signal ratio)
# Procedure, shortened: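 GeneBLAzer PPARg UAS-bla HEK293H cells carrying a stably integrated beta-lactamase reporter were pre-incubated 5 h at 37C, then exposed to compounds in DMSO for 17 h at 37C; LiveBLAzer B/G FRET substrate was added for 1 h at room temperature and fluorescence read.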
# [15] = qHTS assay for small molecule activators of the heat shock response signaling pathway - cell viability counter screen (AID 743209); also: nearly all actives have a fitted effect of over 50% in size
# Procedure, shortened: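 CellSensor HSE-bla HeLa cells, plated overnight at 37 C/5% CO2, were exposed to compounds in DMSO for 5 h at 37 C. Viability was then read in the same wells by CellTiter-Glo luminescence after 30 min at room temperature.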
# [16] = target: Peroxisome proliferator-activated receptor gamma (Homo sapiens) (UniProt P37231); assay: qHTS assay to identify small molecule antagonists of the peroxisome proliferator-activated receptor gamma (PPARg) signaling pathway (AID 743191; calls by dose curve; also: series mostly up to about 63 µM; nearly all actives have a fitted effect of over 30% in size)
# Procedure, shortened: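 GeneBLAzer PPARg UAS-bla HEK293H cells, 5 h post-plating, exposed to compounds 17 h at 37C. LiveBLAzer B/G FRET substrate added for 1 h at room temperature; beta-lactamase reporter read by fluorescence intensity.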
# [17] = target: Peroxisome proliferator-activated receptor delta (Homo sapiens) (UniProt Q03181); assay: qHTS assay to identify small molecule agonists of the peroxisome proliferator-activated receptor delta (PPARd) signaling pathway (AID 743212; calls by dose curve)
# Procedure, shortened: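 Quantitative high-throughput agonist screen in a HEK293H beta-lactamase reporter line under UAS control. Compounds in DMSO, at 37 C. Fluorescence read after 2 h with FRET substrate at room temperature.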
# [18] = target: Peroxisome proliferator-activated receptor delta (Homo sapiens) (UniProt Q03181); assay: qHTS assay to identify small molecule antagonists of the peroxisome proliferator-activated receptor delta (PPARd) signaling pathway (AID 743215; active = well fitted inhibition curve with a large enough effect in the signal ratio in the repeat runs, not every such curve was filed as active; the % refers to the signal ratio;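 also: cells stimulated with agonist L165041 at 300 nM final during compound exposure; series mostly up to about 62 µM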)
# Procedure, shortened: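 PPARd UAS-bla HEK293H cells were pre-incubated 5 h at 37 C, then given test compounds in DMSO plus agonist L165041 (300 nM final). After 17 h at 37 C, beta-lactamase FRET substrate was added; fluorescence read after 2 h at room temperature.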
# [19] = target: Vitamin D3 receptor (Homo sapiens) (UniProt P11473); assay: qHTS assay to identify small molecule antagonists of the vitamin D receptor (VDR) signaling pathway (AID 743223; active = well fitted inhibition curve with a large enough effect in the signal ratio in the repeat runs, not every such curve was filed as active; the % refers to the signal ratio)
# Procedure, shortened: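 VDR-bla cells were plated, incubated 4 h at 37C, then given compound and 1alpha,25-dihydroxyvitamin D3 (3 nM final). After 16 h at 37C, LiveBLAzer B/G FRET substrate was added for 2 h at room temperature and fluorescence read.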
# [20] = target: Vitamin D3 receptor (Homo sapiens) (UniProt P11473); assay: qHTS assay to identify small molecule agonists of the vitamin D receptor (VDR) signaling pathway (AID 743222; calls by dose curve)
# Procedure, shortened: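 VDR-bla cells were plated 4 h at 37C/5% CO2, then exposed to compounds in DMSO for 16 h. After LiveBLAzer B/G FRET substrate addition and 2 h at room temperature, beta-lactamase reporter fluorescence was read.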
# Aryl hydrocarbon receptor (Homo sapiens), sequence (P35869 whole entry, looked up): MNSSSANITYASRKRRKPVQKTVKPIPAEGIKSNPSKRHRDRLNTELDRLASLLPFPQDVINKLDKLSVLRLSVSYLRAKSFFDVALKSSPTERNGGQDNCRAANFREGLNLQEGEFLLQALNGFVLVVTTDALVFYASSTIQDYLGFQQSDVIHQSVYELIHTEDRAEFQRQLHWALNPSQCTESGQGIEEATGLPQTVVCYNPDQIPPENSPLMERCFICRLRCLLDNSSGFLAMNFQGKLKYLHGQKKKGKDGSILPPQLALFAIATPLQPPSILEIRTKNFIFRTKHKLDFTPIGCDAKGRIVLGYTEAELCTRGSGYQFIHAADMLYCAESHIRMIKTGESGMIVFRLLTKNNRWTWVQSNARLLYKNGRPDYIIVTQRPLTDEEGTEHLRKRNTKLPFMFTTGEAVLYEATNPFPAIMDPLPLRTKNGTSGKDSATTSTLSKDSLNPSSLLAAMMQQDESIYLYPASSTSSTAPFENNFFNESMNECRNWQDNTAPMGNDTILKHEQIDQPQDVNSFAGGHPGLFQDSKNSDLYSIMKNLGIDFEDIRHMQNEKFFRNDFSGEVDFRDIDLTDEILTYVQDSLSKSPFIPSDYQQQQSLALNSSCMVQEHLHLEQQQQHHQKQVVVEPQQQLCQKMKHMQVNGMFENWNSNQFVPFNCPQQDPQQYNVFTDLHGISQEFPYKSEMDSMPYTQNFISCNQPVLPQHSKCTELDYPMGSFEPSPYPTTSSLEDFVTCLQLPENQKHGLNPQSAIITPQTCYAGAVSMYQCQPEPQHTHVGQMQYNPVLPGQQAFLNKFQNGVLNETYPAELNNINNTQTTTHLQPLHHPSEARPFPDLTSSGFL
# Vitamin D3 receptor (Homo sapiens), sequence (P11473 whole entry, looked up): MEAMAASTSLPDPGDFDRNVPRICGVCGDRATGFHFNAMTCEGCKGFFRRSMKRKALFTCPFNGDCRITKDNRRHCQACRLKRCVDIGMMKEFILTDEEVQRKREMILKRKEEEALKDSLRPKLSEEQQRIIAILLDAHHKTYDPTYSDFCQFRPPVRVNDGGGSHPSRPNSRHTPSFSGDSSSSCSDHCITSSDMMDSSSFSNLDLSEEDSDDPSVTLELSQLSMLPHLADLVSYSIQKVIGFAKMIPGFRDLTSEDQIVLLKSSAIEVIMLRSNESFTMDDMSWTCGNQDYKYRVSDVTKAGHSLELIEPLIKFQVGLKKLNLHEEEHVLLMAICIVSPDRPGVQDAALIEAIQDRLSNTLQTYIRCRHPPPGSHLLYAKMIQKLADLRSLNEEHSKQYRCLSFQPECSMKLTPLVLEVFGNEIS
# Peroxisome proliferator-activated receptor delta (Homo sapiens), sequence (Q03181 whole entry, looked up): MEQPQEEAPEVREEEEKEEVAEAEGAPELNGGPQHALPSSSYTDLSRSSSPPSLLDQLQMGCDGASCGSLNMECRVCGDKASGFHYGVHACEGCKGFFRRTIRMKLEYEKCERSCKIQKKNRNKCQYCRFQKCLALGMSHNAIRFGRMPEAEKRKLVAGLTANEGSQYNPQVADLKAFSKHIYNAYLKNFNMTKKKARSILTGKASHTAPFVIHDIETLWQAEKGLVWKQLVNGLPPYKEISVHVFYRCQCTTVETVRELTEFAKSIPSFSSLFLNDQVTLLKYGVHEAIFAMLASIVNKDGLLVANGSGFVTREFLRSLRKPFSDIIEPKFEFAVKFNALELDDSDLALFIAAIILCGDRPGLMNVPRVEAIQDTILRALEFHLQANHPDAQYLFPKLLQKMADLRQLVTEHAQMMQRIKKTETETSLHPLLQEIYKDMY
# Bile acid receptor (Homo sapiens), sequence (Q96RI1 whole entry, looked up): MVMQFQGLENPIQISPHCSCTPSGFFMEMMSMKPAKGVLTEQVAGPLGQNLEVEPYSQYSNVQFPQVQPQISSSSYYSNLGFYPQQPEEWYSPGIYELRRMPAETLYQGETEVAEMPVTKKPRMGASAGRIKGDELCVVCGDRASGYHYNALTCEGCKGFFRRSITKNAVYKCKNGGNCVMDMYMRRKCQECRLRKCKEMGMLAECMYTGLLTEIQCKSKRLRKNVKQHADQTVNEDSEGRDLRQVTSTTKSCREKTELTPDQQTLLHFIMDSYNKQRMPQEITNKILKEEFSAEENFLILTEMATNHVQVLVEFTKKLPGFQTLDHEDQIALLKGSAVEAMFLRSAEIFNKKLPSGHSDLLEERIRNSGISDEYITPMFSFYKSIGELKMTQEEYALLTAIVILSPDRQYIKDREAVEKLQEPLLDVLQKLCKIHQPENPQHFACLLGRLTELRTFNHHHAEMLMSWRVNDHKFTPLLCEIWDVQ
# Peroxisome proliferator-activated receptor gamma (Homo sapiens), sequence (P37231 whole entry, looked up): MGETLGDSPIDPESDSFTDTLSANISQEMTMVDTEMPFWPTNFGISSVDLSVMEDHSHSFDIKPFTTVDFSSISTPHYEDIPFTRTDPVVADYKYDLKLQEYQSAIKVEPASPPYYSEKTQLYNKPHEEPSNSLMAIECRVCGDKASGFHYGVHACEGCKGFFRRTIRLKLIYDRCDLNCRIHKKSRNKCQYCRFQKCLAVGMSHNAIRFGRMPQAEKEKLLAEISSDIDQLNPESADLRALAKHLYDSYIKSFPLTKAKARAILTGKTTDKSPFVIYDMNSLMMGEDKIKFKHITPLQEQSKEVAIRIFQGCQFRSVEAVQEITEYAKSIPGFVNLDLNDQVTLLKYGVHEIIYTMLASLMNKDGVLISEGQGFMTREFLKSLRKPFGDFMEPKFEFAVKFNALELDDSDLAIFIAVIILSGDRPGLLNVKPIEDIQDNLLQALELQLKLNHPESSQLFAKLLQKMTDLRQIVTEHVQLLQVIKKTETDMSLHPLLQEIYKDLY
structure (smiles),measurement,setting,value
CCCCCCCCS(=O)(=O)O,Potency,[1],inactive
same,outcome,[2],inactive
same,outcome,[3],inactive
same,Potency,[4],inactive
same,outcome,[5],inactive
same,outcome,[6],inactive
same,outcome,[7],inactive
same,outcome,[8],inactive
same,outcome,[9],inactive
same,outcome,[10],inactive
same,outcome,[11],inactive
same,outcome,[12],inactive
same,outcome,[13],inactive
O=Cc1ccc(C(=O)O)cc1,Potency,[1],inactive
same,outcome,[2],inactive
same,outcome,[14],inactive
same,outcome,[5],inactive
same,Potency,[15],inactive
same,outcome,[6],inactive
same,outcome,[7],inactive
same,outcome,[8],inactive
same,outcome,[10],inactive
same,outcome,[12],inactive
same,outcome,[13],inactive
COC(=O)c1c(C)cc(O)c(C)c1O,outcome,[2],inactive
same,outcome,[14],inactive
same,outcome,[16],inactive
same,outcome,[3],inactive
same,Potency,[4],inactive
same,outcome,[5],inactive
same,Potency,[15],inactive
same,outcome,[6],inactive
same,outcome,[7],inactive
same,outcome,[17],inactive
same,outcome,[8],inactive
same,outcome,[18],inactive
same,outcome,[10],inactive
same,outcome,[12],inactive
same,outcome,[19],inactive
same,outcome,[13],inactive
CNCCc1ccccn1,Potency,[1],inactive
same,outcome,[2],inactive
same,outcome,[3],inactive
same,Potency,[4],inactive
same,outcome,[5],inactive
same,outcome,[6],inactive
same,outcome,[7],inactive
same,outcome,[8],inactive
same,outcome,[10],inactive
same,outcome,[12],inactive
same,outcome,[13],inactive
COc1ccc2cc(CCC(C)=O)ccc2c1,Potency,[1],3.2 µM (active)
same,outcome,[2],inactive
same,outcome,[16],inactive
same,outcome,[3],inactive
same,outcome,[5],inactive
same,Potency,[15],inactive
same,outcome,[6],inactive
same,outcome,[7],inactive
same,outcome,[17],inactive
same,outcome,[10],inactive
same,outcome,[11],inactive
same,outcome,[13],inactive
CCc1ccc(CC)cc1,Potency,[1],inactive
same,outcome,[2],inactive
same,outcome,[14],inactive
same,Potency,[4],inactive
same,outcome,[5],inactive
same,Potency,[15],inactive
same,outcome,[6],inactive
same,outcome,[8],inactive
same,outcome,[10],inactive
same,outcome,[12],inactive
same,outcome,[20],inactive
same,outcome,[19],inactive
same,outcome,[13],inactive
CCCCCCCCCCCCCCCCN(C)C,activation,[1],-0.709% [at 8.47 µM]
same,"viability change, negative = cytotoxic",[2],-0.517% [at 8.47 µM]
same,"activity change, negative = cytotoxicity",[3],2.19% [at 5.95 µM]
same,activation,[4],0.808% [at 8.36 µM]
same,"viability change, negative = cytotoxic",[5],8.57% [at 8.36 µM]
same,"activity change, negative = cytotoxicity",[7],1.19% [at 5.95 µM]
same,"viability change, negative = cytotoxic",[8],1.6% [at 6.26 µM]
same,"ratio activity, negative = inhibition",[18],-0.339% [at 6.26 µM]
same,"activity change, negative = inhibition",[9],-5.41% [at 5.95 µM]
same,"viability change, negative = cytotoxic",[10],0.68% [at 5.95 µM]
same,"activity change, negative = cytotoxicity",[12],-0.818% [at 5.95 µM]
same,"activity change, negative = cytotoxicity",[13],12.1% [at 5.95 µM]
C[C@@H]1CC[C@@]2(OC1)O[C@H]1C[C@H]3[C@@H]4CC[C@H]5C[C@@H](O)CC[C@]5(C)[C@H]4CC(=O)[C@]3(C)[C@H]1[C@@H]2C,Potency,[1],inactive
same,outcome,[2],inactive
same,"activity change, negative = cytotoxicity",[3],10.8% [at 5.95 µM]
same,activation,[4],5.01% [at 8.36 µM]
same,"viability change, negative = cytotoxic",[5],3.19% [at 8.36 µM]
same,"activity change, negative = cytotoxicity",[15],11.4% [at 5.95 µM]
same,activation,[6],0.0014% [at 5.95 µM]
same,"activity change, negative = cytotoxicity",[7],5.8% [at 5.95 µM]
same,activation,[17],0.168% [at 5.95 µM]
same,"viability change, negative = cytotoxic",[8],11.9% [at 6.26 µM]
same,"ratio activity, negative = inhibition",[18],2.62% [at 6.26 µM]
same,"activity change, negative = inhibition",[9],10.4% [at 5.95 µM]
same,"viability change, negative = cytotoxic",[10],12.5% [at 5.95 µM]
same,activation,[11],2.31% [at 5.95 µM]
same,"activity change, negative = cytotoxicity",[12],4.76% [at 5.95 µM]
same,"activity change, negative = cytotoxicity",[13],4.49% [at 5.95 µM]
Cc1ccc2ccccc2n1,Potency,[1],inactive
same,outcome,[2],inactive
same,outcome,[16],inactive
same,outcome,[3],inactive
same,Potency,[4],inactive
same,outcome,[5],inactive
same,Potency,[15],inactive
same,outcome,[7],inactive
same,outcome,[8],inactive
same,outcome,[18],inactive
same,outcome,[10],inactive
same,outcome,[12],inactive
same,outcome,[20],inactive
same,outcome,[19],inactive
same,outcome,[13],inactive
